# Only a selection was taken, and hits are over-represented in it overall.
# Tg IFNy HTS: inhibitors of Toxoplasma gondii growth with IFN-gamma; Toxoplasma gondii growth in IFN-gamma-treated host cells; stronger effect = lower value; activity change, negative = inhibition, % (test concentration not listed); hit rate 3.8% among 69,000; in the data active means activity change below about -70%, passing the limit was not always enough;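 further: host cells are HeLa cells infected with Toxoplasma gondii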
# * = called active by the depositor; i = inactive.
SMILES,Tg IFNy HTS
CCN1C(=O)CCc2cc(C(=O)N3CCCCC3)ccc21,18
O=C(O)CSc1nc2cc(Cl)ccc2s1,-107*
C=C1C2(C(=O)N3CCC(COC)C3)CCC(C2)C1(C)C (stereo not drawn),9
CN(C)C(=O)c1cccc(-c2ccc([C@H]3[C@@H](CO)N4CCCCN(CC5CCOCC5)C[C@@H]34)cc2)c1,8
CCOC(=O)CSC1=Nc2ccccc2C2=NC(CCC(=O)NCCc3ccccc3)C(=O)N12 (stereo not drawn),2
CCCCC(=O)Nc1ccc(NC(=O)c2ccc(C(C)(C)C)cc2)cc1,-35
Cc1cc(C)n(Cc2nc(-c3ccc(NC(=O)c4ccc(F)cc4F)cc3)oc2C)n1,-85*
CCOc1ccc(NC(=O)N2CCC3(CC2)c2cccn2-c2ccc(C)cc2N3CC)cc1,156
COc1ccccc1CN(Cc1cccnc1)Cc1ccoc1,-4
COc1ccc(C(=O)c2sc(=S)n(-c3ccccc3)c2N)cc1,325
COC(=O)[C@@H]1C[C@@H](N(C)C)CN1C(=O)c1ccc(C(C)C)n(C)c1=O,-5
CN1CC2(CCN(C(=O)c3ccccn3)CC2)CC1COCC1CC1 (stereo not drawn),6
O=S(=O)(NCc1ccccc1)N1CCCC1C(F)(F)F (stereo not drawn),5
CCc1cc(=O)[nH]c(C2CCCN2C(=O)c2cc(CC)on2)n1 (stereo not drawn),89
C[C@H]1CCCCO[C@H](CN(C)C(=O)C2CCCCC2)[C@@H](C)CN([C@@H](C)CO)C(=O)c2cc(NS(=O)(=O)c3ccccc3)ccc2O1,-33
CCOCC1CN(Cc2cccs2)Cc2nn(C)cc21 (stereo not drawn),-15
Cc1cc(C)n(Cc2nc(-c3ccc(NC(=O)c4cccc(C#N)c4)cc3)oc2C)n1,-65
CCOCC1COCCC12CCN(C(=O)CCc1ccccc1)CC2 (stereo not drawn),-1
O=C(CNC(=O)c1ccc(Cl)cc1)NO,17
C[C@H](CO)N1C[C@H](C)[C@H](CN(C)C(=O)c2cnccn2)Oc2cc(C#CCC3CCCC3)ccc2S1(=O)=O,-100*
Cc1nc2c(c(=O)[nH]1)CCN(C(=O)Cn1cnc3ccccc3c1=O)C2,-4
O=C(NCc1ccccn1)C1CNCCN1C(=O)CCn1ccccc1=O (stereo not drawn),-4
CCc1nc(N)sc1C(=O)N(CC)Cc1ccccc1F,-1
Cc1ncc2c(c1CNC(=O)/C=C/c1ccccc1)CCN(C(=O)c1ccc(N3CCCC3=O)cc1)C2,-1
COc1ccccc1NC(=O)N1CCN(Cc2nc(-c3cccc(Cl)c3)oc2C)CC1,4
SMILES,Tg IFNy HTS
COc1ccc2nc(NC(=O)CN3CCC(c4nc5ccccc5s4)CC3)sc2c1,10
CCOc1ccc(-c2nc3c(s2)CN(C(=O)Nc2ccc(C)c(C)c2)CC3)cc1,-106*
CNC(=O)CN1CCOc2c(O)cc(-c3ccccc3C)cc2C1,-1
Cc1nc(CN(C)C(=O)c2sc(C(C)C)nc2C)cs1,-2
CCOC(=O)Cn1c2c(c(C(F)(F)F)cc1=O)C(=O)CCC2,-4
CC(=O)Nc1ccc(Nc2nc(-c3nnc(-c4ccc(F)cc4)o3)nc3ccccc23)cc1,56
Cc1ccc(C2c3[nH]c4ccccc4c3CCN2C(=O)c2ccc(F)cc2)cc1 (stereo not drawn),i
CCOC1C2CCC1N(C(=O)c1cnccn1)C2 (stereo not drawn),2
CC(C)c1ccc(/C=C/C(=O)O)cc1,1
Cc1ccccc1-n1cc(-c2ccnc(NC3CCNCC3)n2)cn1,-26
Cc1c(CNC(=O)Nc2ccccc2)sc2ccccc12,-79*
CC1=C(C(=O)Nc2ccc(F)cc2)C2(CCN(S(C)(=O)=O)CC2)OC1=O,23
CCOc1ccc(CCNC(=O)c2nc(N3CCCC3)c3ccccc3n2)cc1OCC,-63
Cc1nc(C(F)(F)F)ccc1C(=O)Sc1ccc(F)cc1,-1
COc1ccccc1-c1nc(CSc2nc3c(c(=O)[nH]2)CN(Cc2ccc(F)cc2)CC3)c(C)o1,20
Cc1ccc(-n2[nH]c(C)c(CC(=O)O)c2=O)cc1,78
CCC(CC)C(=O)N1CCC2(CC1)CN(C/C=C/c1ccco1)CCN2C,-4
CCN1CCOCC12CCN(C(=O)CC1CCCC1)CC2,-17
Nc1nc(N)c2c(OCc3ccc(C(F)(F)F)cc3)cccc2n1,-74*
CN(C)C(=O)CNC(=O)c1cc(-c2cnc(N3CCOCC3)nc2)cn1CC1CC1,43
C[C@@H]1CN([C@H](C)CO)C(=O)c2cc(C#Cc3ccccc3)cnc2O[C@@H]1CN(C)C(=O)c1ccccc1,17
Cc1ccc(C)c(CNC(=O)c2nc(N3CCOCC3)c3ccccc3n2)c1,-87*
COc1ccc(C)cc1NC(=O)Cn1ncc2c(N3CCCCCC3)ncnc21,-91*
CCS(=O)(=O)N1CCC2(CC1)OC(=O)C(C)=C2C(=O)Nc1ccc(C)cc1,39
O=C(Cn1ncc2c(N3CCN(c4ccccn4)CC3)ncnc21)Nc1ccc(F)c(F)c1,163
SMILES,Tg IFNy HTS
CCN1c2cc(C)ccc2-n2cccc2C12CCN(C(=O)Nc1cccc(Br)c1)CC2,-84*
CCCCOc1ccc(CNC(=O)c2ccc(-c3nc(CN4CCc5ccccc54)c(C)o3)cc2)cc1,-94*
CCOc1ccccc1NC(=O)c1nc(Nc2ccccc2)c2ccccc2n1,-82*
CC(=O)N1CCOCC2(CN(Cc3nccs3)CCO2)C1 (stereo not drawn),-2
CC1CCN(C(=O)c2ccc(-c3csc(C4CC4)n3)cc2)CC1,129
CCCCOc1cc(C(F)(F)F)nc2ccc(CSc3nc4ccccc4[nH]3)cc12,-86*
COCc1nc(NCCn2cccc2)c2cnn(C)c2n1,-8
CN(C)CC1(O)CCN(C(=O)C2CCN(C(=O)c3ccncc3)CC2)C1 (stereo not drawn),-3
CC(C)(C)c1[nH]cnc1/C=c1\[nH]c(=O)/c(=C/c2ccccc2)[nH]c1=O,-87*
O=C(NCc1cccnc1N1CCCC(O)C1)c1ccc2c(c1)OCO2 (stereo not drawn),0
CN1CCN(c2cc(C(=O)Nc3ccc(OCc4ccccc4F)cc3)ccn2)CC1,-76*
CCCS(=O)(=O)N1CCOC(CCCC(C)C)C1 (stereo not drawn),4
O=C(C1CCCCn2nnnc21)N1CCC2(CCCO2)CC1 (stereo not drawn),-6
CN(Cc1cc(-c2ccc(F)cc2)c[nH]c1=O)CC(O)Cn1ccc2ccccc21 (stereo not drawn),225
CNC(=S)N1N=C(c2c(-c3ccccc3)c3cc(Cl)ccc3[nH]c2=O)CC1c1ccccc1 (stereo not drawn),156
O=C(Nc1cnn(-c2ncncc2N2CCSCC2)c1)C1CCCCC1,12
CCOC(=O)C1=C(N)Oc2ccc(Br)cc2[C@H]1[C@H](C#N)C(=O)OCC,-75*
Cc1ccc2ccc3ccc(C)nc3c2n1,-76*
CCc1ccc(S(=O)(=O)N2CCc3nc(-c4cccc(OC)c4)sc3C2)cc1,-46
O=C(c1ccc[nH]1)N1CCC2(CC1)COCCN(c1ncccn1)C2,-39
Cc1ccccc1-c1ccc([C@H]2[C@H](CO)N3CCCCN(S(=O)(=O)Cc4ccccc4)C[C@@H]23)cc1,-47

# Assay outcomes from PubChem BioAssay.
